From PubChem BioAssay (Tox21)
Results filed as inconclusive are left out. Calls of active or inactive are those of the source. Unless noted, calls follow the shape of the dose curve; as a rule, active = well fitted curve in the direction sought with a large enough effect in the repeat runs; inconclusive = weak or mixed curves; inactive = no such curve, though single readings can be large; an effect the other way counts as inactive or inconclusive.

Assays:
[1] = qHTS assay to identify small molecule agonists of the estrogen related receptor (ERR) signaling pathway from Tox21 library (AID 1224849; calls by dose curve; also: % is scaled to controls: 0 for no effect and ±100 for the full control effect; nearly all actives have a fitted effect of over 15% in size); conditions: ERR reporter cell line, ONE-Glo luciferase, 18 h; at 92.4 µM (top of the series) unless noted
Summary of the method: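 Tox21 compounds tested for ERR agonism in an NTP reporter cell line: 18 h treatment at 37 C, then ONE-Glo luminescence.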

[2] = qHTS RealTime-Glo MT Cell Viability Assay in HepG2 cells - 40 hour (AID 1224870); also: nearly all actives have a fitted effect of over 50% in size; also: potency is read from the fitted curve at half-maximal effect; as to activity change, negative = cytotoxic: % is scaled to controls: 0 for no effect and ±100 for the full control effect
Summary of the method: (§1)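 HepG2 cells mixed with RealTime-Glo MT reagents (NanoLuc plus cell-permeant prosubstrate) were seeded at 600 cells/well, incubated 5 h at 37 C/5% CO2, then pinned with compounds in DMSO; nonlytic luminescence tracked viability during 40 h treatment.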

[3] = A CellTox Green Cytotoxicity Assay to monitor cytotoxicity in HEK293 cells - 0 hour (AID 1224869); also: % is scaled to controls: 0 for no effect and ±100 for the full control effect; nearly all actives have a fitted effect of over 50% in size
Summary of the method: (§2)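 Tox21 screen in HEK293: membrane-impermeant cyanine dye fluoresces on binding dead-cell DNA; compound pinned 5 h post-seeding, plates held at 37 C, signal read repeatedly through 40 h.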

[4] = qHTS RealTime-Glo MT Cell Viability Assay in HepG2 cells - 8 hour (AID 1224873); also: nearly all actives have a fitted effect of over 55% in size; also: potency is read from the fitted curve at half-maximal effect; as to viability change, negative = cytotoxic: % is scaled to controls: 0 for no effect and ±100 for the full control effect
Summary of the method: as §1

[5] = qHTS RealTime-Glo MT Cell Viability Assay in HEK293 cells - 40 hour (AID 1224874); conditions: RealTime-Glo luminescence; max response: active compounds read low; also: nearly all actives have a fitted effect of over 50% in size; also: potency is read from the fitted curve at half-maximal effect
Summary of the method: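 HEK293 + NanoLuc + prosubstrate, 600 cells/well; 5 h, 37 C/5% CO2; compound 23 nL in DMSO by pintool; 37 C; luminescence read at 0, 8, 16, 24, 32 and 40 h time points.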

[6] = qHTS RealTime-Glo MT Cell Viability Assay in HepG2 cells - 24 hour (AID 1224867); also: nearly all actives have a fitted effect of over 50% in size; also: potency is read from the fitted curve at half-maximal effect; as to activity change, negative = cytotoxicity: % is scaled to controls: 0 for no effect and ±100 for the full control effect
Summary of the method: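 Compound treatment began 5 h after plating HepG2 cells (600/well) with NanoLuc luciferase and prosubstrate. Plates stayed at 37 C for 40 h; luminescence was captured at six time points, 0 h through 40 h.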

[7] = qHTS RealTime-Glo MT Cell Viability Assay in HEK293 cells - 32 hour (AID 1224868); also: nearly all actives have a fitted effect of over 50% in size; also: potency is read from the fitted curve at half-maximal effect; as to activity change, negative = cytotoxic: top concentration of the series differs between compounds; % is scaled to controls: 0 for no effect and ±100 for the full control effect
Summary of the method: (§3)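 Quantitative high-throughput screen of the Tox21 10K library in HEK293: cells and RealTime-Glo reagents plated together, compound added at 5 h, luminescence monitored through 40 h at 37 C.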

[8] = A CellTox Green Cytotoxicity Assay to monitor cytotoxicity in HEK293 cells - 40 hour (AID 1224871); also: nearly all actives have a fitted effect of over 45% in size; also: potency is read from the fitted curve at half-maximal effect
Summary of the method: as §2

[9] = qHTS RealTime-Glo MT Cell Viability Assay in HEK293 cells - 16 hour (AID 1224872); also: nearly all actives have a fitted effect of over 50% in size; also: potency is read from the fitted curve at half-maximal effect
Summary of the method: as §3

[10] = qHTS assay to identify small molecule antagonists of the estrogen related receptor (ERR) signaling pathway from Tox21 library (AID 1224848)
Summary of the method: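 First, 2,000 ERR cells per well were plated and held 6 h at 37 C/5% CO2. Next, compounds in DMSO were pinned in and left 18 h at 37 C. Finally, ONE-Glo was added and luminescence read after 30 min at room temperature.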

CCCCCCCCCCCCN1CCCC1=O
inactive: activity change, positive = activation [1] -16.7% | Potency [2]

O=C(Nc1ccccc1)c1cc(Cl)ccc1O
active: Potency [2] 49 µM | Potency [5] 21.9 µM
inactive: activity change, positive = activation [1] -16.2% | Potency [3] | Potency [4]

C/C(=N\[Si](C)(C)C)O[Si](C)(C)C
inactive: Potency [6] | Potency [7] | Potency [3] | Potency [2] | Potency [8] | Potency [9] | Potency [4]

CCOC(=O)OC(=O)OCC
inactive: Potency [6] | Potency [7] | Potency [3] | Potency [2] | Potency [8] | Potency [9] | Potency [4] | max response [5] 18.5%

CC(Cc1ccc(O)c(O)c1)C(C)Cc1ccc(O)c(O)c1 (stereo not given)
active: Potency [6] 43.6 µM | Potency [7] 34.7 µM | Potency [9] 49 µM | Potency [4] 43.6 µM | Potency [5] 38.9 µM
inactive: activity change, positive = activation [1] -42.5% | Potency [8]

Cc1cc(Br)ccc1NC(=O)CCl
inactive: activity change, positive = activation [1] -79.8%
active: Potency [10] 15.4 µM | Potency [7] 24.5 µM | Potency [2] 43.6 µM | Potency [8] 30.9 µM | Potency [9] 38.9 µM | Potency [5] 19.5 µM

COc1cc(C(C)C)ccc1C
inactive: activity change, negative = cytotoxicity [6] 0.531% [at 15.8 µM] | activity change, negative = cytotoxic [7] 4.56% [at 15.8 µM] | cytotoxicity [3] -0.495% [at 15.8 µM] | activity change, negative = cytotoxic [2] 19.4% [at 15.8 µM] | cytotoxicity increase [8] -5.42% [at 15.8 µM] | activity change, negative = cytotoxicity [9] -1.07% [at 15.8 µM] | viability change, negative = cytotoxic [4] -7.86% [at 15.8 µM] | max response [5] -0.423%

CCCCCCCCCCCCS(=O)(=O)Cl
inactive: activity change, negative = cytotoxicity [6] 3.24% [at 15.8 µM] | activity change, negative = cytotoxic [7] 18.8% [at 15.8 µM] | cytotoxicity [3] 0.643% [at 15.8 µM] | activity change, negative = cytotoxic [2] 12.8% [at 15.8 µM] | cytotoxicity increase [8] -2.77% [at 15.8 µM] | activity change, negative = cytotoxicity [9] 11.1% [at 15.8 µM] | viability change, negative = cytotoxic [4] -5.43% [at 15.8 µM] | max response [5] 12.1%

Clc1nc(C(Cl)(Cl)Cl)c(Cl)c(Cl)c1Cl
active: Potency [2] 54.9 µM | Potency [5] 0.011 µM
inactive: activity change, positive = activation [1] -54% | Potency [7] | Potency [3] | Potency [4]

C=C1C(CCl)(CCl)C2(Cl)C(Cl)C(Cl)C1(Cl)C2(Cl)Cl (stereo not given)
active: Potency [10] 60.4 µM | Potency [8] 48.4 µM | Potency [9] 48.4 µM
inactive: activity change, positive = activation [1] -73.9% | Potency [2]

Nc1c(Br)cc([N+](=O)[O-])cc1Br
inactive: activity change, positive = activation [1] -20.8% | Potency [6] | Potency [7] | Potency [3] | Potency [2] | Potency [8] | Potency [9] | Potency [4] | max response [5] -23.8%

c1ccc(-c2ccccc2-c2ccccc2)cc1
inactive: Potency [6] | Potency [7] | Potency [3] | Potency [2] | Potency [8] | Potency [9] | Potency [4] | max response [5] -10.2%

CCCCNc1ccc(NCCCC)c2c1C(=O)c1ccccc1C2=O
inactive: activity change, negative = cytotoxicity [6] -2.93% [at 15.8 µM] | activity change, negative = cytotoxic [7] 1.33% [at 15.8 µM] | cytotoxicity [3] 1.41% [at 15.8 µM] | activity change, negative = cytotoxic [2] -5.13% [at 15.8 µM] | cytotoxicity increase [8] -1.5% [at 15.8 µM] | activity change, negative = cytotoxicity [9] 9.94% [at 15.8 µM] | viability change, negative = cytotoxic [4] 0.0909% [at 15.8 µM] | max response [5] -1.48%

COc1cccc(-c2ccc(/C=C\CN3CCCCCC3)cc2Cl)c1
inactive: activity change, positive = activation [1] -20.2% | Potency [3]
active: Potency [6] 43.4 µM | Potency [7] 43.4 µM | Potency [2] 43.4 µM | Potency [9] 43.4 µM | Potency [5] 43.4 µM

CO[Si](OC)(c1ccccc1)c1ccccc1
inactive: activity change, positive = activation [1] -12.9% | Potency [6] | Potency [7] | Potency [3] | Potency [2] | Potency [8] | Potency [9] | max response [5] -18.7%

CC1CCC(C(C)(C)O)CC1 (stereo not given)
inactive: Potency [6] | Potency [7] | Potency [3] | Potency [2] | Potency [8] | Potency [9] | Potency [4]

CSc1nnc(C(C)(C)C)c(=O)[nH]1
inactive: Potency [6] | Potency [7] | Potency [3] | Potency [2] | Potency [8] | Potency [9] | Potency [4]

CC(c1cc(C(C)(C)C)cc(C(C)(C)C)c1O)c1cc(C(C)(C)C)cc(C(C)(C)C)c1O
inactive: activity change, positive = activation [1] -15.4% | Potency [6] | Potency [4]

CCCC(=O)c1cc(O)c(O)cc1O
inactive: Potency [6] | Potency [7] | Potency [3] | Potency [2] | Potency [8] | Potency [9] | Potency [4]

CCCCCCCCCCCCCCCCCCNC(=O)OC1CCN(C(=O)OC[C@H](COC(=O)N(Cc2cccc[n+]2CC)C(=O)c2ccccc2OC)OC)CC1
active: Potency [10] 10.6 µM | Potency [7] 9.52 µM | Potency [9] 21.3 µM | Potency [5] 9.52 µM
inactive: activity change, positive = activation [1] -55.2% [at 42.5 µM] | Potency [3]

COc1cc(/C=C/C(=O)CC(=O)/C=C/c2ccc(O)c(OC)c2)ccc1O
inactive: activity change, positive = activation [1] -73.6%
active: Potency [10] 13.8 µM | Potency [7] 24.7 µM | Potency [9] 24.7 µM | Potency [5] 22 µM

Cc1ccc(C=O)cc1
inactive: Potency [6] | Potency [7] | Potency [3] | Potency [2] | Potency [8] | Potency [9] | Potency [4]
